Results on 29 compounds are retold here after PubChem BioAssay AID686979 (National Center for Advancing Translational Sciences (NCATS), 2013).

Out of some 420,000 compounds screened, about 50,000 (12%) were called active. A call without a number means that no potency is given here. Another 26% or so got no clear call; they are omitted. Many of the other results were omitted from the sample, so actives are more common in it than they were. Values without a mark were called inactive. Calls come from the whole dose curve; as a rule, active = well fitted inhibition curve with a large enough effect; inconclusive = small, poorly fitted or top-dose-only effect; inactive = flat fitted curve, though single readings scatter.
Potency is the fitted concentration of half-maximal effect.

The nature of this test: qHTS for Inhibitors of human tyrosyl-DNA phosphodiesterase 1 (TDP1): qHTS in cells in presence of CPT. Note: nearly all actives have a fitted effect of over 55% in size. The note with it: chicken DT40 Tdp1-/-;hTDP1 cells + 20 nM CPT, ATP luminescence, 48 h; series mostly up to 46.2 µM. A digest of the protocol: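 Cell growth measured by CellTiter-Glo luminescence after a minimum 48 h, 37 C compound exposure with 20 nM CPT in Tdp1-knockout DT40 cells stably expressing hTDP1, seeded 400/well; qHTS titration format.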
In general terms: qHTS replaces the single test concentration by a dilution series.
For `Cc1ccc(CNC(=O)Cn2cnc(S(=O)(=O)N3CCCCC3)c2)o1`, the Potency result was “inactive”.

Consider `CN(CC(=O)Nc1c(Cl)cccc1Cl)C(=O)CNC(=O)C1CCCCC1`, for which the Potency entry was “inactive”.

On to `Cc1nn(-c2ccccc2)c(C)c1NC(=O)COC(=O)c1cc(Cl)ccc1O`, for which the Potency result was “inactive”.

As for `O=C(c1c(F)cccc1Cl)N1CCN(c2ccccn2)CC1`, the Potency result was “inactive”.

For `Cc1cccc(C(=O)NCc2nnc(SC(C)C(=O)Nc3nnc(C)s3)n2C)c1` (centres undefined), the Potency entry is “inactive”.

On to `CC(Oc1ccccc1)C(=O)N[C@@H]1C(=O)N2[C@@H]1SC(C)(C)[C@@H]2C(=O)O` (some centres undefined), for which the activity change, negative = growth inhibition is 6.19% [at 21.1 µM].

Regarding `CC(CNC(=O)c1nnc(Cc2cccc(F)c2)o1)c1ccccc1` (centres undefined), the Potency entry was “inactive”.

On to `COc1ccc(C(=O)Oc2ccc(-c3nnco3)cc2)cc1S(=O)(=O)N1CCOCC1`, for which the Potency entry was “inactive”.

Take `Cc1oc(-c2ccccc2Cl)[n+]([O-])c1C`: the Potency is 14.6 µM (active).

With `CSc1c(SCc2ccccc2)cnn(Cc2ccccc2)c1=O`, the Potency result was “inactive”.

In the case of `COc1cccc(-n2cc3c(c2-c2ccccc2)c(=O)n(C)c(=O)n3C)c1`, the Potency is 23.1 µM (active).

Consider `CC(=O)c1nn(-c2ccc(C)cc2)cc1C(=O)c1cccc(Br)c1`, for which the Potency entry was “inactive”.

With `CC1CCN(c2ccc(C(=O)Nc3nnc(C4CC4)s3)cc2[N+](=O)[O-])CC1`, the Potency entry was “inactive”.

Regarding `CC(C)(C)c1ccc(S(=O)(=O)NC(=O)C2(C)CCN2C(=O)CC2CC2)cc1` (centres undefined), the Potency result was “inactive”.

In the case of `CC[C@]12c3[nH]c4cc(CCC(=O)N(C)C)ccc4c3CCN1C(=O)[C@@H](CC(=O)NCCCN(C)C)C[C@@H]2C(=O)N1CCN(C(=O)c2ccco2)CC1`, the Potency entry was “inactive”.

Take `CCc1cccc(C)c1NS(=O)(=O)c1cc(Br)cnc1N`: the Potency entry was “inactive”.

`Cc1cc(C2=NNC(=Nc3ccc(S(=O)(=O)N4CCOCC4)cc3)SC2)c(C)n1CC1CCCO1` (centres undefined): the Potency was 5.17 µM (active).

As to `Cc1cc(NCc2cccnc2)no1`, the Potency entry is “inactive”.

Consider `CC(=O)c1cccc(-c2cnc3c(NC=O)cc(-c4ccc(N(C)C)cc4)cn23)c1`, for which the Potency is 7.31 µM (active).

Regarding `COc1cc(/C(=C/c2ccccc2)c2ccccc2)c2c(c1)oc1ccccc12`, the Potency entry was “inactive”.

With `Cc1noc(C)c1C(=O)N1CCC1(C)C(=O)NS(=O)(=O)c1ccc(C#N)cc1` (centres undefined), the Potency entry was “inactive”.

Turning to `Cc1ccn(-c2cccc(-n3ccc(C)n3)n2)n1`, the Potency result was “inactive”.

In the case of `O=C(c1ccc[nH]c1=S)N1CCN(S(=O)(=O)c2ccc(Br)cc2Cl)CC1`, the Potency entry was “inactive”.

As for `Nc1ccc(-c2nnc(-c3ccccc3)o2)cc1`, the Potency result is “inactive”.

Turning to `Clc1ccc(C[n+]2cc(-c3ccc(Cl)cc3)n3c2CCC3)cc1`, the Potency was 4.61 µM (active).

For `O=C(NCc1ccco1)c1ccc([N+](=O)[O-])cc1Cl`, the Potency result is “inactive”.

Regarding `COc1ccc(S(=O)(=O)NC(C)c2ccccc2)cc1C(=O)N1CCCCC1` (centres undefined), the Potency entry is “inactive”.

Regarding `CC1CCCCC12NC(=O)N(CC(=O)N1CCN(c3ccccc3)CC1)C2=O` (centres undefined), the Potency result was “inactive”.

In the case of `Cc1ccccc1NC(=O)C(C)OC(=O)CCC(=O)N(CC(C)C)c1c(N)n(CC(C)C)c(=O)[nH]c1=O` (centres undefined), the Potency result was “inactive”.
